The nature of assay [1]: qHTS assay for small molecules that induce genotoxicity in human embryonic kidney cells expressing luciferase-tagged ATAD5 (AID 651632). Further: nearly all actives have a fitted effect of over 15% in size. The method in brief: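 HEK293T cells carrying luciferase-tagged ATAD5 were given compound or DMSO vehicle and incubated 16 hr at 37C, 5% CO2. Luciferase activity was read after 30 min at room temperature with Amplite; a rise signals genotoxic stress.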

The nature of assay [2]: qHTS assay for small molecule agonists of the p53 signaling pathway - cell viability (AID 651633; calls by dose curve;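 further: p53RE-bla HCT reporter cells with a stable beta-lactamase p53 reporter; series mostly up to about 83 µM; nearly all actives have a fitted effect of over 30% in size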). The method in brief: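 p53RE-bla cells, seeded at 4,000 per well and rested 5 h at 37 C/5% CO2, received compounds in DMSO for 16 h at 37 C. CellTiter-Glo was then added, and luminescence was read after 30 min at room temperature to gauge cytotoxicity.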
A general note: qHTS replaces the single test concentration by a dilution series.

The nature of assay [3]: qHTS assay for small molecules that induce genotoxicity in human embryonic kidney cells expressing luciferase-tagged ATAD5 - cell viability (AID 651634; calls by dose curve; further: nearly all actives have a fitted effect of over 25% in size). Put shortly: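 HEK293T cells carrying luciferase-tagged ATAD5, 2,000 cells/well, exposed to compound for 15.5 hr at 37C. Viability read as live-cell protease activity by CellTiter-Fluor fluorescence after 30 min at 37C.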

Assay [4] can be described thus: qHTS assay for small molecule disruptors of the mitochondrial membrane potential - cell viability (AID 720634; calls by dose curve;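 further: human HepG2 liver cancer cells; series mostly up to about 83 µM; nearly all actives have a fitted effect of over 20% in size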). Put shortly: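 HepG2 cells, 2,000 per well, attached overnight, then treated 1 hr at 37 C, 5% CO2. Viability read as ATP by CellTiter-Glo luminescence after 30 min at room temperature. Read in the same wells as the m-MPI membrane-potential dye assay.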
The nature of assay [5]: qHTS assay for small molecule disruptors of the mitochondrial membrane potential (AID 720635). Further: potency means the concentration at half of the fitted maximal effect. The method in brief: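 HepG2 cells (2,000/well) attached overnight at 37C, then took compound for 1 hr at 37C, 5% CO2. Mito-MPS dye was added for 30 min; fluorescence was read at 490/535 nm (monomers) and 540/590 nm (aggregates).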
Assay [6] is described as follows: qHTS assay to test for compound auto fluorescence at 590 nm (red) in HepG2 cells (AID 720674). The method in brief:
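Intrinsic compound fluorescence in the red window (Ex/Em 540/590 nm) is measured in attached HepG2 cells exposed for 1 hr, DMSO vehicle as baseline, benchmarked to Rose Bengal sodium.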

A short description of assay [7]: qHTS assay to test for compound auto fluorescence at 535 nm (green) in HepG2 cells (AID 720675).
Assay [8] is described as follows: qHTS assay to test for compound auto fluorescence at 460 nm (blue) in HEK293 cells (AID 720678). Put shortly: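 HEK293, 2,000 cells/well, 10% dialyzed FBS; attach 4-5 hr 37C; pin compound or DMSO; o/n 37C/5% CO2; fluorescence 405/460 nm; triamterene-equivalent units.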
Assay [9] in a line: qHTS assay to test for compound auto fluorescence at 590 nm (red) in HEK293 cells (AID 720679). Put shortly:
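Intensity at 540nm excitation and 590nm emission is reported as Rose Bengal sodium-equivalent autofluorescence. Measurements followed overnight exposure (37C, 5% CO2) of HEK293 cells, 2,000 per well, to 23 nL compound.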

Consider nine compounds from PubChem BioAssay (Tox21).

Molecules are shown by their SMILES. Results filed as inconclusive are left out. Activity calls are given as the source filed them. Unless noted, the call rests on the fitted dose curve; in most records, active means well fitted curve in the direction sought with a large enough effect in the repeat runs; inconclusive means weak or mixed curves; inactive means no such curve, though single readings can be large; an effect the other way counts as inactive or inconclusive.

For the compound `O=[N+]([O-])c1ccccc1C(F)(F)F`, the Potency entry in [1], in assay [2], in [3], in [4], in assay [5] and in [8] was “inactive” in each case. Further, the compound was classed as inactive in assay [6], in assay [7] and in assay [9].

Turning to `O=c1n(CCCN2CCN(c3cccc(Cl)c3)CC2)nc2ccccn12`, the Potency entry in assay [2], in assay [3], in assay [4], in assay [5] and in assay [8] was “inactive” each time. The compound was classed as inactive in [6], in assay [7] and in assay [9].

Turning to `Cc1ccc(C(C)C)cc1`, the Potency entry in assay [1], in [2], in assay [3], in assay [4], in [5] and in assay [8] was “inactive” throughout. In addition, the compound was called inactive in [6], in assay [7] and in [9].

Consider `O=C1CCCCCCCCCCC1`, for which the Potency entry in [1], in assay [2], in [3], in assay [4], in assay [5] and in assay [8] was “inactive” throughout. Further, the result in [6], in assay [7] and in assay [9] was inactive.

Take `CN1CCCC1=O`: the Potency entry in assay [1], in assay [2], in [3], in assay [4], in [5] and in assay [8] was “inactive” in each case. In addition, the compound was classed as inactive in assay [6], in [7] and in [9].

Consider `C[Si](C)(C)N[Si](C)(C)C`, for which the Potency result in assay [1], in [2], in [3], in assay [4], in assay [5] and in assay [8] was “inactive” throughout. Further, the compound was classed as inactive in assay [6], in assay [7] and in assay [9].

As to `CCc1cccc(CC)c1N`, the Potency result in assay [1], in assay [2], in assay [3], in assay [4], in assay [5] and in assay [8] was “inactive” throughout. For the same compound, the call in assay [6], in assay [7] and in assay [9] was inactive.

In the case of `O=C(c1ccccc1)c1ccc(O)c(O)c1O`, the Potency result in assay [1], in [2], in [3], in assay [4] and in [8] was “inactive” in each case. Also, the Potency in [5] was 48.6 µM (active). Further, the call in assay [6], in [7] and in assay [9] was inactive.

As to `CCCCCC(C)=O`, the Potency entry in assay [1], in [2], in assay [3], in assay [4], in assay [5] and in [8] was “inactive” each time. Also, the compound was classed as inactive in assay [6], in [7] and in [9].
